Consider 40 compounds from PubChem BioAssay (NCI).

Molecules are shown by their SMILES. Where “and” joins values, the source holds several entries; their conditions need not be identical. Identical values can stand only once. The panel holds about 83,000 compounds, 20% with a hit somewhere; the sample as a whole holds those more often.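 A percent growth of 40 corresponds to 60% growth inhibition; 0 means no net growth; -100 means all cells died. Active threshold: below 10.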 Values without a mark were called inactive. Calls of active or inactive are those of the source.

This assay has as its system MDA-MB-468 breast. Kind of assay: NCI-60 one-dose screen, 48 h (100 = growth as untreated, 0 = no growth, -100 = all killed). The conditions noted are these: 10 µM unless noted.
As to `CC1=CC(C)(C)NC(=S)N1c1ccc(S(=O)(=O)O)c2cccc(S(=O)(=O)O)c12`, the growth is 107%. Under `CC(C)Cc1cc(CNC(=O)C2[C@H]3CN(C(=O)c4ccccc4)C[C@@H]23)nn1-c1ccccc1` (stereo not given in full) stands 88.9%. With `C#C[C@]1(O)CC[C@H]2[C@@H]3CC=C4c5sc(Nc6ccc(OC)nc6)nc5CC[C@]4(C)[C@H]3CC[C@@]21C` the figure was 17.4%. With `O=C(NCc1ccc(Cl)cc1Cl)C1CCC(=O)N1c1cccs1` (stereo not given) the figure was 115%. Consider `CC(C)CC(NC(=O)CN(Cc1ccccc1)S(C)(=O)=O)C(=O)O` (stereo not given), for which the growth was 99.6%. Under `CCOC(=O)c1cc(/C(=N\O)c2cc(OC)c(OC)c(OC)c2)n2c(C)cccc12` stands 21.8%. With `CCNCCNc1cc(-c2ccc(C(=O)OC)cc2)c(C#N)c2nc3ccccc3n12` the figure was 31.4%; with `CCCn1cnc2c(c1=N)C(c1ccc(Cl)cc1)c1sc3c(F)cccc3c1O2` (stereo not given), 42.4%; with `C=C(C)[C@@H]1CC[C@]2(COCCCN)CC[C@]3(C)[C@H](CC[C@@H]4[C@@](C)(CCCNCCCN)[C@H](C(=C)C)CC[C@]43C)[C@@H]12`, -53.8% [100 µM] (active). As to `CN(C)C(=N)N=C(N)N`, the growth was 80.6% and 128%. On to `COc1cc(C2=NN(c3ccccc3)C(c3cccc(Nc4ccnc5cc(C(F)(F)F)ccc45)c3)C2)cc(OC)c1OC` (stereo not given), for which the growth was 92.2%. With `COc1ncc2cc1NS(=O)(=O)c1cccc(c1)C(=O)NCC1=CC=C(S1)c1ncnc3c1SC2=C3C` the figure was -34.5% (active); with `CCOC(=O)CC/C(C)=N\Nc1ccc([N+](=O)[O-])cc1`, 83.2%. With `Cc1nc(-c2cn3c(n2)-c2ccc(-c4cnn(C(C)(C)C(N)=O)c4)cc2OCC3)n(C(C)C)n1` the figure was -20.6% (active). Under `N#C/C(=C\c1ccc(Br)cc1)c1cc2ccccc2[nH]1` stands 82.8%; under `Cc1n(Cc2ccc3ccccc3c2)c(Cl)c(Cl)[n+]1Cc1ccc2ccccc2c1`, -19.5% (active). `CCN(CCC#N)c1ccccc1`: the growth is 118%. Regarding `Oc1ccc(CSc2nnc(-c3ccncc3)o2)c2cccnc12`, the growth was 11.9%. Under `CCCCCCC(C)c1ccccc1O` (stereo not given) (tested in a mixture with another compound) stands 124%. With `CCOC(=O)c1sc(NC(=O)c2cc(OC)c(OC)c(OC)c2)nc1C` the figure was 92.2%; with `CN1CCN(c2ccc(/C=C/C(=O)c3ccc(O)cc3)cc2)CC1`, 89.5%; with `CC(C)(C)C(=O)OCOP(=O)(OCOC(=O)C(C)(C)C)C1CC(O)N(O)C1=O` (stereo not given), 61%. With `O=C(Nc1ccccc1)Nc1ccc(C(=O)/C=C/c2ccc(N3CCCC3)cc2)cc1` the figure was 17.3%; with `Nc1n[nH]c2cccc(C#Cc3cccc(C(=O)Nc4ccc(CN5CCOCC5)c(C(F)(F)F)c4)c3)c12`, 66%. For `CCCCCCCCCCCCCCCCCN`, the growth was 101%. Under `O=S(=O)(O)c1ccc(O)c(C2CCCCC2)c1` stands 103%; under `COc1ccc2[nH]c(-c3ccc(Cl)cc3)cc(=O)c2c1`, 99%; under `CCN(CC)CCC(CNc1c2ccc(Cl)cc2nc2ccc(OC)cc12)c1ccccc1` (stereo not given), -87.1% (active). With `CCCCCCCCCCNCCSS(=O)(=O)O` the figure was 110%; with `CN=C(N)N/N=C(\C)c1ccc2c(c1)Cc1cc(/C(C)=N/NC(N)=NC)ccc1-2`, -90.7% (active); with `C=CCc1c(O)c(C(=O)/C=C/c2ccc(Cl)cc2)c(OC)c2ccoc12`, 19.9%. With `CC(=C(c1ccc(OCCN2CCCCC2)cc1)c1ccc(OCCN2CCCCC2)cc1)c1ccc(Cl)cc1` the figure was -79.6% (active); with `CNC(=O)c1c(NC(=O)c2ccc(C(C)(C)C)cc2)sc2c1CCC(=O)C2`, 3.25% (active). Turning to `COc1ccccc1NC(=O)Cn1cc(CN2CCN(c3ccnc4cc(Cl)ccc34)CC2)nn1`, the growth was 80.8%. Under `CCCCCCCCCCCCCCCCCCOP(=O)([O-])OC1CC[N+](C)(C)CC1` stands 0% (active). With `COc1cc(C(=O)c2ccccc2C(=O)O)c(OC)c2c1CCCC2`, the growth was 94.7%.

Take `O=C1/C(=C/c2ccc([N+](=O)[O-])s2)Oc2ccc(Cl)cc21`: the growth was -36.2% (active). Under `Nn1c(N/N=C/c2nc3ccccc3s2)n[nH]c1=S` stands 109%; under `Cc1ccc(S(=O)(=O)N(CCc2ccc(Cl)cc2)S(=O)(=O)c2ccc(C)cc2)cc1`, 73.8%. Under `CCOc1ccc(/C=C/C(=O)c2ccccc2)cc1` stands 68.2%.
